The results in this text go back to PubChem BioAssay AID2069 (Sanford-Burnham Center for Chemical Genomics, 2009).

In all, about 1,200 compounds went through this assay and about 210 (18%) were called active. The list is a sample of the results. A number with no mark means an inactive call. No stated cut-off is given here; in the data, active means inhibition above about 30%; inactive means the rest.

The test in a line: HTRF signal interference by compounds, confirmation, artefact control for SUMOylation inhibitor project, biochemical, uHTS (AID 2069). Conditions: HTRF interference counterscreen, fluorescence, at 35 µM, stronger effect = higher value.
In general, inhibition refers to the drop in the measured response relative to a control, in per cent. For `S=c1[nH]nc(-c2cc(-c3ccccc3)n[nH]2)n1/N=C/c1c(Cl)cccc1Cl`, the inhibition was 6.95%.

For the compound `COc1ccc(S(=O)(=O)C(C#N)c2nc3ccccc3nc2N2CCC(C)CC2)cc1` (centres undefined), the inhibition was -6%. With `COc1ccc(-c2ccc(C(c3c(C)[nH][nH]c3=O)c3c(C)[nH][nH]c3=O)o2)c([N+](=O)[O-])c1` the figure was 1.45%.

As to `COc1ccc(CNC(=O)c2c(C)oc3c2C(=O)c2ccccc2C3=O)cc1`, the inhibition was 5.35%. With `CCOC(=O)c1c2ccc(OCC(=O)N/N=C/c3ccc(C)cc3)cc2n2ccccc12` the figure was 19.8%; with `COc1cc(/C=N/NC(=O)c2cc(-c3ccco3)nc3ccccc23)cc(OC)c1O`, -5.6%. To `O=c1oc(-c2cccs2)nc2sc3c(c12)CCC3` belongs 40.5% (active); to `O=C(/C=C/c1ccco1)NC(=S)Nc1ccc(O)c(-c2nc3ccccc3s2)c1`, 9.4%. To `CC(=O)C1=C(C)OC2(O)c3ccccc3C(=O)C12O` (centres undefined) belongs -21.7%; to `CCOC(=O)N1CCC(c2cc(=O)n(-c3ccccc3)[nH]2)CC1`, 2.2%. On to `NC(=O)CC(NC(=O)Cc1ccc(Br)cc1)c1ccc(N2CCC(Br)CC2)c([N+](=O)[O-])c1` (centres undefined), for which the inhibition was 4.65%.

As for `COc1ccc2oc(=O)c(C(=O)NCc3ccco3)cc2c1`, the inhibition is 48.4% (active). In the case of `O=C(Cn1nnc2ccccc21)NCc1ccccc1`, the inhibition is -8.55%.

Regarding `Cc1c(O)ccc2c(CC(=O)N[C@@H](Cc3ccc(O)cc3)C(=O)O)cc(=O)oc12`, the inhibition was 39.9% (active). Take `N=c1c(S(=O)(=O)c2ccccc2)cc2c(=O)n3ccccc3nc2n1Cc1ccco1`: the inhibition was 14.8%.

With `O=C(O)CCCN1C(=O)/C(=C/c2cn(-c3ccccc3)nc2-c2cccs2)SC1=S`, the inhibition is 4.55%. With `CCOC(=O)N1CCN(C(=O)c2cccn3c(=O)c4cc(Cl)ccc4nc23)CC1` the figure was 43.5% (active); with `CC1=NOC(=O)/C1=C\c1ccc(-c2cc(Cl)ccc2Cl)o1`, 11%; with `COc1cc2c(-c3ccc(O)cc3)nc3c(c(C)nn3-c3ccccc3)c2cc1OC`, 9.45%. With `O=C1N(c2ccc(Cl)c(Cl)c2)CN(Cc2ccccc2)CN1n1cnnc1`, the inhibition is 13.3%. For `O=[N+]([O-])c1ccc(C2Nc3cccc4cccc(c34)N2)cc1`, the inhibition was -5.1%. Turning to `COCCCNC(=O)c1cccn2c(=O)c3cc4ccccc4cc3nc12`, the inhibition was 13.3%. Turning to `CC1CCCN(c2nc3ccccc3nc2C(C#N)S(=O)(=O)c2ccccc2)C1` (centres undefined), the inhibition was 11.8%. As to `COc1ccc2cc3c(N)nn(C(=O)Cc4ccc(Cl)cc4)c3nc2c1`, the inhibition is 23.9%.

Turning to `O=S(=O)(c1ccc2nc(-c3ccco3)c(-c3ccco3)nc2c1)N1CCOCC1`, the inhibition was 30.4% (active). To `O=C(Cc1cccc2ccccc12)NN1C(=O)/C(=C\c2cccnc2)SC1=S` belongs -7.8%. To `N#Cc1c(=O)c2nc(NCc3ccccc3)ncc2n2ccccc12` belongs 26%; to `Cc1cccc(C(=O)NC2C(=O)NNC2c2ccc(Cl)cc2)c1` (centres undefined), -5.5%; to `C#CCOc1ccc(/C=C2/C(=O)N(c3cccc(C(=O)O)c3)N=C2C)cc1OC`, -5.85%. Take `Cn1nccc1NC(=O)Nc1cccc(Cl)c1`: the inhibition was 42.6% (active). To `CCc1ccc(OCC(=O)N/N=C2\CC(=O)c3ccccc32)cc1` belongs -2.45%. `CCN(CC)Cc1c(O)ccc2c(=O)c(Oc3ccccc3OC)coc12`: the inhibition is 42.6% (active). To `C/C(=N\OCc1nc2ccccc2c(=O)n1/N=C/c1cc(C)cc([N+](=O)[O-])c1O)c1ccccc1` belongs -17%; to `CCN(CC)CCNS(=O)(=O)c1ccc2c3c(cccc13)C(=O)N2`, 47.2% (active). For `CC(=O)Oc1ccc2c(C)c(CC(C)O)c(=O)oc2c1` (centres undefined), the inhibition was 42.2% (active). As to `CCc1nn(CC(=O)NC(C)CCc2ccccc2)c(=O)c2cc3cc(F)ccc3n12` (centres undefined), the inhibition is 16.4%.

With `O=c1c(C(c2ccccc2)c2c(O)sc3ccccc3c2=O)c(O)sc2ccccc12`, the inhibition is 4.95%.

On to `S=C(NCc1ccc2c(c1)OCO2)Nc1ccc2nsnc2c1`, for which the inhibition was -0.25%.

As to `O=c1c2cc(N3CCOCC3)ccc2[nH]c(=S)n1CC1CCCO1` (centres undefined), the inhibition was 55.1% (active). As for `Cc1ccc(/C=N/NC(=O)c2cccc(S(=O)(=O)Nc3cccc(Cl)c3)c2)o1`, the inhibition was 9.55%. Turning to `CCOc1cc(/C=C2/C(=O)N(c3ccccc3)N=C2C)ccc1OC(=O)c1ccco1`, the inhibition is -12.2%. With `COCCN=c1scc(-c2ccco2)n1/N=C/c1ccc(O)c(O)c1O` the figure was -18.7%; with `COc1cc(/C=C2\C(=O)N(CCC#N)N=C2C)c(Br)cc1OC(C)C`, -5.4%. With `Cc1cccc(NC(=O)/C(C#N)=C/c2cn(CC(=O)NCc3ccco3)c3ccccc23)c1C` the figure was 13.7%; with `Cc1cc(C)cc(NC(=S)Nc2cccc3ccccc23)c1`, -13.7%; with `O=C(NNc1cc(N2CCOCC2)nc(N2CCOCC2)n1)c1ccc(Cl)c(Cl)c1`, -6.9%. To `CC(=O)c1cccc(NC(=S)Nc2cccc3ccccc23)c1` belongs 0.85%.

Take `COc1cc(Br)c(C(=O)c2nccc3cc(OC)c(OC)cc23)cc1OC`: the inhibition is 3.15%.

Regarding `Cc1onc(-c2ccccc2Cl)c1C(=O)NCc1ccco1`, the inhibition was 11.2%. With `CC(=O)Nc1ccc(S(=O)(=O)Nc2nc3ccccc3nc2Nc2ccc3ccccc3c2)cc1` the figure was 18.6%; with `CN(C)/C=N/c1nc2nccc(-c3ccc(F)cc3)n2n1`, 37.5% (active). With `CN1C(=O)c2cccc3c(S(=O)(=O)NCCc4ccccc4)ccc1c23` the figure was 45% (active); with `O=C(Nc1ccc2nc3ccccc3nc2c1)c1ccc(Br)cc1`, 20.6%. With `CCOc1cc(/C=C2\C(=O)N(c3ccc(C(N)=O)cc3)N=C2C)ccc1OC(=O)c1cccs1` the figure was -9.6%; with `CCOC(=O)c1nn(-c2ccc3c(c2)CCN3C(C)=O)cc1O`, 48.8% (active). For `Cc1ccc(/C=C2\SC(=S)N(c3cccnc3)C2=O)o1`, the inhibition is 4.85%. With `COc1cc(/C=C2/C(=O)N(c3ccc([N+](=O)[O-])cc3)N=C2N2CCOCC2)ccc1O` the figure was -19.4%. With `N#CC1=C(N)Oc2n[nH]c(-c3cccs3)c2C1c1ccoc1` (centres undefined) the figure was -10.8%; with `CC(C)C(=O)Nc1cccc(C(=O)NCc2ccc3c(c2)OCO3)c1`, -4.7%.
